In publication PMC5540273 (PLoS ONE, 2017):

Legend:
Details in all cases: concentration: 1 μM, replicates: in singlicate; n = 1
NEK3 = system: NEK3
NEK4 = system: NEK4
NEK5 = system: NEK5
NEK6 = system: NEK6
NEK7 = system: NEK7
NEK9 = system: NEK9
NIK = system: T1, NIK
T1 construct: gene MAP3K14

NIM1 = system: T2, NIM1
T2 construct: gene MGC42105

NLK = system: NLK
OSR1 = system: T3, OSR1
T3 construct: gene OXSR1

PAK1 = system: PAK1
PAK2 = system: PAK2
PAK3 = system: PAK3
PAK4 = system: PAK4
PAK6 = system: PAK6
PAK7 = system: PAK7
PCTK1 = system: T4, PCTK1
T4 construct: gene CDK16

PCTK2 = system: T5, PCTK2
T5 construct: gene CDK17

PCTK3 = system: T6, PCTK3
T6 construct: gene CDK18

PDGFRA = system: PDGFRA
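Also: KINOMEscan kinase panel screen.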

| Structure (SMILES) | %Inh (NEK3) [%] | %Inh (NEK4) [%] | %Inh (NEK5) [%] | %Inh (NEK6) [%] | %Inh (NEK7) [%] | %Inh (NEK9) [%] | %Inh (NIK) [%] | %Inh (NIM1) [%] | %Inh (NLK) [%] | %Inh (OSR1) [%] | %Inh (PAK1) [%] | %Inh (PAK2) [%] | %Inh (PAK3) [%] | %Inh (PAK4) [%] | %Inh (PAK6) [%] | %Inh (PAK7) [%] | %Inh (PCTK1) [%] | %Inh (PCTK2) [%] | %Inh (PCTK3) [%] | %Inh (PDGFRA) [%] |
| --- | --- | --- | --- | --- | --- | --- | --- | --- | --- | --- | --- | --- | --- | --- | --- | --- | --- | --- | --- | --- |
| FC(F)(F)c1ccc(-c2nn3ncccc3c2-c2ccnc(Nc3cccc(C(F)(F)F)c3)n2)cc1 [GW828205] | 15 | 0 | 0 | 0 | 0 | 0 | 0 | 0 | 10 | 0 | 37 | 30 | 0 | 7 | 20 | 0 | 0 | 0 | 0 | 0 |
| O=C(NCCCN1CCCC1=O)c1cnc(NCc2cc(Cl)ccc2Cl)nc1NC1CCNCC1 | 37 | 0 | 0 | 0 | 0 | 0 | 0 | 0 | 2 | 0 | 5 | 0 | 0 | 3 | 0 | 0 | 0 | 0 | 10 | 0 |
| CS(=O)(=O)CCNCc1nc(-c2ccc3ncnc(Nc4ccc(OCc5cccc(F)c5)c(Cl)c4)c3c2)cs1.Cl [GW583340] | 3 | 0 | 6 | 0 | 0 | 11 | 0 | 6 | 0 | 0 | 19 | 9 | 0 | 0 | 0 | 7 | 3 | 16 | 10 | 0 |
| Fc1cccc(COc2ccc(Nc3ncnc4sc(-c5ccc[nH]5)cc34)cc2Cl)c1 [GW707818] | 1 | 0 | 31 | 0 | 0 | 17 | 0 | 14 | 23 | 0 | 6 | 5 | 0 | 6 | 11 | 12 | 0 | 22 | 0 | 0 |
| Cl.c1ccc(Cn2ncc3cc(Nc4ncnc5ccccc45)ccc32)cc1 [GW273749] | 2 | 0 | 18 | 0 | 1 | 15 | 0 | 3 | 0 | 10 | 5 | 0 | 0 | 0 | 15 | 6 | 0 | 0 | 23 | 0 |
| FC(F)(F)c1ccc(-c2cc(-c3c[nH]nc3-c3ccccn3)ccn2)cc1 [GW599550] | 4 | 0 | 0 | 0 | 6 | 52 | 0 | 11 | 22 | 0 | 11 | 28 | 32 | 0 | 0 | 0 | 0 | 11 | 25 | 11 |
| N#Cc1ccc(Oc2ccc(Nc3ncnc4cc[nH]c34)cc2Cl)cc1 | 26 | 0 | 0 | 0 | 13 | 2 | 0 | 30 | 17 | 4 | 35 | 45 | 24 | 19 | 27 | 15 | 0 | 13 | 20 | 25 |
| Cl.O=S(=O)(c1cccc(F)c1)c1ccc(Nc2ncnc3cc(Br)sc23)cc1Cl [GSK306886] | 0 | 0 | 59 | 0 | 0 | 23 | 4 | 0 | 44 | 0 | 1 | 0 | 0 | 1 | 1 | 9 | 4 | 10 | 11 | 0 |
| CCn1c(-c2ccncc2)nc2cnccc21 [SB-735216] | 14 | 8 | 0 | 6 | 6 | 0 | 15 | 25 | 4 | 15 | 0 | 47 | 0 | 0 | 0 | 0 | 0 | 0 | 0 | 13 |
| O=c1cc(N2CCOCC2)nc2n(Cc3cccc(Cl)c3)ccn12 [GSK2296823] | 3 | 16 | 2 | 0 | 2 | 3 | 13 | 0 | 0 | 7 | 6 | 10 | 0 | 0 | 0 | 53 | 5 | 0 | 17 | 0 |
